# Results as given in PubChem BioAssay (NCATS).
# Results filed as inconclusive are left out. Entries that show only a call come without a potency. Activity calls are given as the source filed them. The call rests on the fitted dose curve; in most records, active means well fitted inhibition curve with a large enough effect; inconclusive means small, poorly fitted or top-dose-only effect; inactive means flat fitted curve, though single readings scatter.
# Experiments:
# Test in all cases: qHTS profiling for inhibitors of Plasmodium falciparum proliferation (AID 504749); further: nearly all actives have a fitted effect of over 60% in size
# Conditions in all cases: P. falciparum in erythrocytes, SYBR Green DNA, 72 h; series mostly up to 28.7 µM
# [1] = system: CP185
# Procedure, shortened: (§1)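 SYBR Green fluorescence of parasite DNA, read after lysis and overnight dark incubation, measured growth over 72 h in erythrocyte culture at 0.3% parasitemia and 2.5% hematocrit. Data normalised to DMSO and 0.29 uM artemisinin, with plate-drift correction.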
# [2] = system: CP191
# Procedure, shortened: as §1
# [3] = system: CP192
# Procedure, shortened: as §1
# [4] = system: CP194
# Procedure, shortened: as §1
# [5] = system: CP201
# Procedure, shortened: as §1
# [6] = system: CP203
# Procedure, shortened: as §1
# [7] = system: CP211
# Procedure, shortened: as §1
# [8] = system: CP215
# Procedure, shortened: as §1
# [9] = system: CP217
# Procedure, shortened: as §1
# [10] = system: CP237
# Procedure, shortened: as §1
# [11] = system: CP238
# Procedure, shortened: as §1
# [12] = system: CP247
# Procedure, shortened: as §1
# [13] = system: CP250
# Procedure, shortened: as §1
# [14] = system: CP252
# Procedure, shortened: as §1
# [15] = system: CP256
# Procedure, shortened: as §1
# [16] = system: CP260
# Procedure, shortened: as §1
# [17] = system: CP262
# Procedure, shortened: as §1
# [18] = system: CP265
# Procedure, shortened: as §1
# [19] = system: CP266
# Procedure, shortened: as §1
# [20] = system: CP268
# Procedure, shortened: as §1
# Potency means the concentration at half of the fitted maximal effect.
SMILES,Potency [1],Potency [2],Potency [3],Potency [4],Potency [5],Potency [6],Potency [7],Potency [8],Potency [9],Potency [10],Potency [11],Potency [12],Potency [13],Potency [14],Potency [15],Potency [16],Potency [17],Potency [18],Potency [19],Potency [20]
CCC(C(=O)O)C1CCC(C)C(C(C)C(O)C(C)C(=O)C(CC)C2OC3(C=CC(O)[C@@]4(CC[C@](C)(C5CC[C@@](O)(CC)C(C)O5)O4)O3)C(C)CC2C)O1 (some centres undefined),1260 nM (active),1000 nM (active),849 nM (active),601 nM (active),953 nM (active),269 nM (active),536 nM (active),675 nM (active),1120 nM (active),447 nM (active),1120 nM (active),891 nM (active),1120 nM (active),891 nM (active),2000 nM (active),631 nM (active),849 nM (active),1260 nM (active),1350 nM (active),1070 nM (active)
COc1ccc([C@@H]2CNC(=O)C2)cc1OC1CCCC1,inactive,inactive,inactive,inactive,inactive,inactive,inactive,inactive,inactive,inactive,inactive,inactive,inactive,inactive,inactive,inactive,inactive,inactive,inactive,inactive
COc1cccc2c1C(=O)c1c(O)c3c(c(O)c1C2=O)C[C@@](O)(C(=O)CO)C[C@@H]3O[C@H]1C[C@H](N)[C@H](OC2CCCCO2)[C@H](C)O1 (some centres undefined),,8910 nM (active),8490 nM (active),9530 nM (active),9530 nM (active),4780 nM (active),,6750 nM (active),4470 nM (active),2240 nM (active),5010 nM (active),3550 nM (active),2510 nM (active),11200 nM (active),8910 nM (active),2240 nM (active),inactive,8910 nM (active),7570 nM (active),8490 nM (active)
Nc1nc2c(c(=O)[nH]1)N(C=O)[C@H](CNc1ccc(C(=O)N[C@@H](CCC(=O)O)C(=O)O)cc1)CN2,inactive,inactive,inactive,inactive,inactive,inactive,inactive,inactive,inactive,inactive,inactive,inactive,inactive,inactive,inactive,inactive,inactive,inactive,inactive,inactive
OCC(O)C(O)C(O)CO (centres undefined),inactive,inactive,inactive,inactive,inactive,inactive,inactive,inactive,inactive,inactive,inactive,inactive,inactive,inactive,inactive,inactive,inactive,inactive,inactive,inactive
CCCCCCCCCCCC(CC1OC(=O)C1CCCCCC)OC(=O)C(CC(C)C)NC=O (centres undefined),708 nM (active),562 nM (active),inactive,9530 nM (active),inactive,,,,2240 nM (active),794 nM (active),708 nM (active),398 nM (active),447 nM (active),794 nM (active),708 nM (active),794 nM (active),inactive,631 nM (active),inactive,
COc1ccc2c(c1OC)C(=O)OC2[C@H]1c2c(cc3c(c2OC)OCO3)CCN1C (some centres undefined),inactive,inactive,inactive,inactive,inactive,inactive,inactive,inactive,inactive,inactive,inactive,inactive,inactive,inactive,inactive,inactive,inactive,inactive,inactive,inactive
